The text below walks through data of PubChem BioAssay AID588393 (NMMLSC, 2011).

Active and inactive are the calls of the source.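 How the source made its calls: active means valid curve fit, half-maximal dose at most 10 µM, and binding change across doses at least 30%; inactive means the rest.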

The test system of the assay is Rab7 GTPase, wild type (Canis lupus familiaris). The experiment in a line: inhibition of Bodipy-GTP binding to Rab7 – biochemical, dog Rab7, bead multiplex flow cytometry, round 1, Cdc42 probe extension project, SAR follow-up (AID 588393). As to conditions: GST-Rab7 beads, Bodipy-FL-GTP binding, EDTA; series mostly up to 100 µM. A general note: In flow cytometry, cells or beads pass a laser one at a time.
As for `COc1ccc(C2CC(c3ccccc3)=NN2c2ccc(S(N)(=O)=O)cc2)cc1` (stereo not drawn), the molecule was classed as inactive.

For the molecule `O=C(C#Cc1ccccc1)c1cccc([N+](=O)[O-])c1`, the call was inactive.

With `NS(=O)(=O)c1ccc(N2N=C(c3ccccc3)CC2c2ccccc2)cc1` (stereo not drawn), the outcome was inactive.
